From PubChem BioAssay AID720591 (Broad Institute, 2013)
About 60 (5%) of roughly 1,200 compounds were called active. Roughly 1% stayed inconclusive and do not appear here.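 Rule for the calls: active = Decreasing signal and fitted IC50 at most twice the top valid tested dose; inconclusive = Bad fit or a level curve showing 30 to 70% inhibition; inactive = the rest.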 The list is a sample of the results. Entries with a potency or affinity are not part of this list.

biological target: NAD-dependent protein deacylase sirtuin-5, mitochondrial (Homo sapiens) (UniProt Q9NXA8); experiment: SIRT5 desuccinylase inhibitors, dose response, biochemical, fluorescence imaging, cherry-pick, set 5 (AID 720591); details: Purified SirT5, succinyl-peptide AMC, trypsin-coupled fluorescence; series mostly up to 15 µM; activity change, negative = inhibition: at the top concentration;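 note: 0% = median of neutral control wells and -100% = median of positive control wells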
Sequence (Q9NXA8 whole entry, looked up): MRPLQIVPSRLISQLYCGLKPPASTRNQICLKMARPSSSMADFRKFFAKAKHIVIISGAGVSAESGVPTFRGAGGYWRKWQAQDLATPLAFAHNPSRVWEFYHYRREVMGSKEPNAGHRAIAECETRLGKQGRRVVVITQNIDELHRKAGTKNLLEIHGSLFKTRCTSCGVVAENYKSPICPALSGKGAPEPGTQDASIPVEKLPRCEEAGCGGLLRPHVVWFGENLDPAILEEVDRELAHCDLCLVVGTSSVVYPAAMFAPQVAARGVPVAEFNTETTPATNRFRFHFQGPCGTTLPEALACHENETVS

Activity change, negative = inhibition, inactive:
O=C(Cc1ccc(Cl)cc1)Nc1ccc(C(=O)N2CCCCC2)cc1 -15.9%
O=C(Nc1cccc(Br)c1)c1ccc(CSc2ccccc2)cc1 -25.6%
O=C(Cc1ccc(Cl)cc1)Nc1ccc(CN2CCCCC2)cc1 4.66%
CN(C)C(=O)c1ccc(NC(=O)c2sccc2-c2ccccc2)cc1 12.8%
C[C@@H](CSc1ccc(Br)cc1)CN1CC[C@H](NC(=O)OCc2ccccc2)CCC1=O 21.5%
Cc1cccc(C)c1NC(=O)CN(Cc1ccccc1)Cc1ccccc1 17.6%
CC(C)C(=O)Nc1cccc(COc2ccccc2CN(Cc2ccccc2)C(=O)OC(C)(C)C)c1 -27.9%
Cc1ccc(CNC(=O)CCc2ccc(S(=O)(=O)NCC(C)C)cc2)cc1 -24.4%
Clc1ccc(SCc2cn3ccccc3n2)cc1 -21.3%
Cc1ccn2cc(CSc3ccccc3)nc2c1 6.69%
Cc1cccc(COC[C@H](Cc2ccccc2)N2CCN(C(=O)c3cc(Cl)cc(Cl)c3)CCC2=O)c1 -29.7%
CCOC(=O)C1(C)CCN1C(=O)c1cccc(Cl)c1 (stereo not drawn) -3.12%
COc1cc(OC)c(NS(=O)(=O)c2cc(C(=O)OCC(=O)NCC3CCCO3)ccc2OC)cc1Cl (stereo not drawn) -26.7%
COc1cc(C(=O)N2CCNCC2)cc(OC)c1OC -4.5%
COc1cc(C(=O)NCCN2CCN(C(=O)c3cc(OC)c(OC)c(OC)c3)CC2)cc(OC)c1OC 3.49%
CCN(C(=O)COC(=O)CNC(=O)c1ccccc1C)C1=CCCCC1 22.5%
CNC(=O)CSc1nnc(-c2ccco2)n1-c1cccc(OC)c1 0.832%
COc1ccc(-n2c(SCC(N)=O)nnc2-c2ccco2)cc1 -23.9%
COc1ccc(-c2cccc(C3CC=CC4C3C(=O)N(Cc3ccccc3)C4c3ccc(C(F)(F)F)cc3)c2)cc1 (stereo not drawn) 23.6%
CC(=O)N1N=C(c2cccc(NS(C)(=O)=O)c2)CC1c1cccs1 (stereo not drawn) -25.8%
COC(=O)c1ccc(C)c(NC(=O)CSc2sc3c(O)cc(=O)[nH]c3c2C#N)c1 -17%
CSc1nsc(SCC(=O)Nc2ccc(Cl)c(C(=O)O)c2)n1 -17.9%
CCCCc1c(-c2ccccc2F)ncn1CCc1ccccc1OC 13.7%
C[C@H](NC(=O)OCc1ccccc1)C(=O)NNC(=O)[C@H](C)NC(=O)OCc1ccccc1 -29.1%
CC(C)c1ccc(NC2CCCN(C(=O)CC3CCCC3)C2)cc1 (stereo not drawn) 20.8%
Cc1ccsc1C(=O)NNC(=O)CCN1CCN(c2ccccc2)CC1 -24.2%
Cc1ccc(-c2csc(NC(=O)Cn3[nH]c(=O)c4ccccc4c3=O)n2)cc1 -13.9%
Cc1sc(NC(=O)Cn2[nH]c(=O)c3ccccc3c2=O)nc1-c1ccccc1 -2.7%
CCN(c1ccccc1)S(=O)(=O)c1ccc2[nH]c(=O)[nH]c2c1 5.81%
Cc1cc(C)c(OCC(=O)NCC(C)(C)N2CCOCC2)c(C)c1 -12.2%
Cc1ccc2cc(CN(Cc3ccc(F)cc3)Cc3nnnn3C3CCCC3)c(=O)[nH]c2c1 6.37%
Cn1cc(Br)c(C(=O)Nc2c(F)c(F)c(F)c(F)c2F)n1 -22.1%
CN(C)CCNC(=O)c1cccc(S(=O)(=O)Nc2ccccc2F)c1 14%
CCN(CC(=O)Nc1ccc(NC(C)=O)cc1)C(=O)c1ccc(COc2ccc(C(C)(C)C)cc2)cc1 -1.48%
COc1ccc(OCC(=O)Nc2ccc(NC(=O)c3cccs3)cc2)cc1 -14.9%
Cc1ccc(C(C(=O)NC2CCCC2)N(Cc2ccco2)C(=O)CCC(=O)Nc2cc(C)on2)cc1 (stereo not drawn) -17%
Cc1ccccc1OCC(O)CN1CCN(CC(O)COc2ccccc2C)CC1 (stereo not drawn) 8.37%
CCOC(=O)C1CCc2c(ccc3ccccc23)N1CCC#N (stereo not drawn) 12.2%
CC(C)(C)Cc1nnc(NC(=O)Cc2cccs2)s1 14.6%
CN(C)CCCNC(=O)c1cc(C(=O)c2ccccc2F)c[nH]1 1.08%
COc1ccc(C(=O)OCCN2CCCCC2)cc1 -12%
CCC(C)(C)NC(=O)C(c1ccc(OC)cc1)N(Cc1ccco1)C(=O)CCC(=O)Nc1cc(C)on1 (stereo not drawn) -28.7%
Cc1ccc(C(C(=O)NC(C)(C)C)N(Cc2ccco2)C(=O)CCC(=O)Nc2ccccn2)cc1 (stereo not drawn) -11.8%
COc1ccc([C@H]2N[C@]3(CCCN(Cc4cccn4C)C3=O)[C@H]3C(=O)N(C)C(=O)[C@@H]23)cc1 1.22%
C=CCn1c(SCC(=O)c2ccc(O)c(O)c2)nnc1-c1ccc(C)cc1 -23.6%
COc1ccc(C)cc1N(C)C(=O)Cc1c(C(=O)O)n(C)c2ccccc12 -31.2%
COc1ccccc1NC(=O)CNc1ccc(F)c(Cl)c1 0.52%
CC1CN(CCOc2ccccc2-c2ccccc2)CC(C)O1 (stereo not drawn) -17.6%
CCc1ccc(N(C(=O)CCC(=O)Nc2cc(C)on2)C(C(=O)NC2CCCC2)c2ccco2)cc1 (stereo not drawn) 8.88%
COc1cc(C(C)=O)ccc1OCc1cn(CC(=O)c2ccc(O)cc2)nn1 6.41%
CS(=O)(=O)N(CC(=O)N1CCCCCC1)c1cccc(F)c1 -22.2%
CS(=O)(=O)N(CC(=O)N1CCCC1)c1cccc(F)c1 -28.6%
C#CC1(NC(=O)NCCCC)CCCCC1 16.7%
Fc1ccc(-c2nc3ccc(Cl)cn3c2Cc2cccc(F)c2)cc1 12.6%
Cc1ccc2nc(-c3ccccc3)c(Cc3cccc(Cl)c3)n2c1 -3.52%
COc1ccccc1CNS(=O)(=O)c1cccs1 2.11%
C=C(C)Cn1c(N2CCN(c3ccc(OC)cc3)CC2)nc2c1c(=O)n(C)c(=O)n2C -9.42%
Cn1cnc2c(NCc3ccco3)ncnc21 -20.1%
COC(=O)c1cccc(NC(=O)CSc2nnc(COc3ccc(C#N)cc3)n2-c2ccccc2)c1 -25.5%
Cc1cn(CC(=O)NCc2ccccc2)c(=O)[nH]c1=O 22.2%
O=C1OCCOC2CCCc3oc(C4=CCCCC4)c1c32 (stereo not drawn) -23.7%
Cc1ccc(NS(=O)(=O)c2ccc3c(c2)N(C)CCO3)cc1 -1.07%
Cc1ccc2nc(SC(C)C(=O)N3CC(C)OC(C)C3)[nH]c2c1 (stereo not drawn) 11%
Cc1ccccc1NS(=O)(=O)c1ccc(C(=O)NCC2CCCO2)cc1 (stereo not drawn) -30.8%
O=C(c1ccc(F)cc1)N1CCOCC1 38.5%
O=C(CSc1ccccc1Cl)N1CCOCC1 -29.6%
CCOc1ccc(C(C)C)cc1S(=O)(=O)n1ccnc1C -11.2%
Cc1ccc(S(=O)(=O)N(C)c2ccc(NS(C)(=O)=O)cc2)cc1 -2.72%
